Vaccinia Venus – qHTS for Stage-Specific Inhibitors of Vaccinia Orthopoxvirus: Venus Reporter Primary qHTS | Potency, µM (top dose mostly 36.5 µM), without a hit: top-dose activity change, negative = inhibition, hits mostly inhibitors | 330,000 tested, 0.46% active | Vaccinia virus Venus reporter expression, fluorescence; calls by dose curve; tested in A549 cells; note: potency is the fitted concentration of half-maximal effect; nearly all actives have a fitted effect of over 30% in size
HCV inh – qHTS Assay for Inhibitors of Hepatitis C Virus (HCV) | Potency, µM (titrated, usually from 41.8 µM), without a hit: at the top dose activity change, negative = inhibition, hits mostly inhibitors | Huh7.5.1 HCVcc-Cre infection, luciferase reporter, 44 h | 340,000 tested, 3.4% active; active = well fitted inhibition curve with a large enough effect; inconclusive = small, poorly fitted or top-dose-only effect, or another doubt; inactive = no such curve, though single readings can be large or run the other way; note: potency is the fitted concentration of half-maximal effect
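After 44 h co-culture of compound, cells and HCVcc-Cre (~0.5 moi), substrate is added for 15 min at room temperature and luciferase measured over 15 sec. Cells were seeded at 1,000/well and pre-cultured 4 h.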
VACV mCherry inh – qHTS for Stage-Specific Inhibitors of Vaccinia Orthopoxvirus: mCherry Reporter Primary qHTS. Potency, µM (series often up to 36.5 µM), inactives show at the highest dose activity change, negative = inhibition, actives largely listed as inhibitors. Vaccinia virus mCherry reporter infection, fluorescence. AID 720579, 2013. 310,000 tested, 0.63% active; calls by dose curve; tested in A549 cells; note: potency is the fitted concentration of half-maximal effect; nearly all actives have a fitted effect of over 35% in size
Marburg entry inh – qHTS for inhibitors of binding or entry into cells for Marburg Virus | Marburg virus pseudotyped entry inhibition, cell reporter | Potency, µM (highest dose often 37.8 µM), for inactives: at the top dose activity change, negative = inhibition, actives largely listed as inhibitors | 300,000 tested, 1.8% active | AID 540276, 2011; calls by dose curve; tested in HEK293 cells; note: potency is the fitted concentration of half-maximal effect
HCMV antiviral – qHTS Assay for inhibitors of the human cytomegalovirus (HCMV); 410,000 tested, 4.5% active; HFF cells, HCMV-luciferase reporter, 72 h; active compounds read low; activity change, negative = inhibition, % at 57.5 µM; AID 1259415, 2018; in the data active = activity change below about -60%; inconclusive = no clear call, values can overlap the other calls; inactive = above about -39%
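Luciferase read-out from HCMV-luciferase-infected HFFs (MOI 1 PFU/cell) 72 h post infection at 37C; compounds added after 16 h cell attachment; activity normalized between buffer-only basal and Salinomycin (10uM) inhibitor controls.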
Lassa entry inh – qHTS for Inhibitors of binding or entry into cells for Lassa Virus; 300,000 tested, 1.2% active; Potency, µM (doses to about 37.9 µM), for the others: at the top dose activity change, negative = inhibition, actives largely listed as inhibitors; Lassa virus pseudotype entry inhibition, cell reporter; calls by dose curve; tested in HEK293 cells; note: potency is the fitted concentration of half-maximal effect; nearly all actives have a fitted effect of over 50% in size
* marks the source's active call; other numbers are inactive results; i = inactive; ? = inconclusive; . = not tested or not shown; [ ] = another dose, or the depositor's remark. Hits are enriched below; roughly 7.8% of the tested compounds scored in any of these assays. % is set by controls: 0 for no effect and ±100 for the full control effect.

SMILES	Vaccinia Venus	HCV inh	VACV mCherry inh	Marburg entry inh	HCMV antiviral	Lassa entry inh
Nc1ncc(S(=O)(=O)Nc2ccc(F)cc2F)cn1	-6.8%	.	-7.6%	.	38.2	1.9%[46.1 µM]
O=C(NCCO)c1nc(NCCO)c2ccccc2n1	.	8.9%	.	7.6%	-11.6	0.7%
CCOc1ccc(C(C(=O)NCC2CCCO2)N(C(=O)c2snc(C(N)=O)c2N)c2ccc3c(c2)OCCO3)cc1 (stereo not drawn)	12.1%	?	-18.4%	?	-7.8	?
Cc1c(NC(=O)c2ccc([N+](=O)[O-])o2)cccc1-c1nc2ncccc2o1	?	?	?	?	-86.5*	-4.6%
CCOc1ccc(/C=N/OCC(=O)Nc2ccc(OCc3ccccc3)cc2)cc1OC	-7.9%	-13.3%	-16.4%	?	17.0	-0.7%
COc1ccc(-c2c(C#Cc3ccsc3)c3cc(-c4ccc5c(c4)OCCO5)ccc3n2C)cc1	2.1%	11.0%	-14.5%	.	-2.7	.
COC(=O)c1c(NC(=O)c2nc(SCc3ccccc3C)ncc2Cl)sc2c1CCCC2	-2.6%	.	-4.6%	3.8%[46.1 µM]	8.3	26.7%[46.1 µM]
COc1cccc(-c2cc(C(=O)Nc3ccc(N(C)C(C)=O)cc3)c3cc(Br)ccc3n2)c1	.	11.2µM*	.	.	-96.6*	.
Cc1cc(C(=O)COC(=O)c2ccccc2O)c(C)n1CC1CCCO1 (stereo not drawn)	.	11.2µM*	.	.	-72.8*	.
COc1ccc(-c2oc3cc(O[C@@H]4OC(CO)C(O)C(O)C4O)c(OC)c(O)c3c(=O)c2OC)cc1O (stereo partly drawn)	-23.2%	.	-8.5%	.	.	.
COc1ccc(/C(C)=N/NC(=O)c2nnn(-c3nonc3N)c2CN(C)c2ccccc2)cc1	.	0.5%	.	.	?	.
CCOCCCNC(=O)C(c1ccccc1)N1Cc2ccccc2C1=O (stereo not drawn)	-11.8%	.	i	.	1.6	0.3%[46.1 µM]
CCc1ccc2oc(C(=O)NCCc3ccc(OC)c(OC)c3)cc(=O)c2c1	-11.9%	.	-6.1%	-24.3%[46.1 µM]	-39.2	-22.0%[46.1 µM]
CCC(=O)N1CCc2cc(S(=O)(=O)CCC(=O)N3CCN(c4ccccc4Cl)CC3)ccc21	-3.8%	.	-9.5%	3.3%[46.1 µM]	14.0	4.2%[46.1 µM]
Fc1ccc(CN(Cc2ccccc2)C(c2cccs2)c2nnnn2C2CCCCC2)cc1 (stereo not drawn)	-24.7%	?	-15.0%	?	-76.5*	?
COc1ccc(C(=O)c2ccccc2)c2c(O)ccc(C(=O)c3ccccc3)c12	?	2.51µM*	.	14.1µM*	-78.9*	?
CCOC(=O)c1c(NC(=O)CSc2nncs2)sc(C)c1-c1ccccc1	?	?	?	?	-63.9*	?
O=[N+]([O-])c1ccc(N2CCCC(C(F)(F)F)C2)c2ccncc12 (stereo not drawn)	7.94µM*	10µM*	2.82µM*	?	-12.3	?
COc1ccncc1-c1csc(C(O)c2ccccc2)n1 (stereo not drawn)	-17.9%	.	-27.5%	.	-69.2*	.
S=C(NCc1ccc(Cl)cc1)NC1CCN(Cc2ccccc2)CC1	?	3.98µM*	-11.8%	6.31µM*	-89.2*	?
COC(=O)c1sccc1S(=O)(=O)N(CC(=O)Nc1cc(C)cc(C)c1)c1ccc(Cl)cc1	-16.9%	.	-5.4%	.	26.6	-19.4%[46.1 µM]
N#CCc1ccnc2ccccc12	18.2%	0.7%	-24.7%	8.7%[46.1 µM]	-24.3	-1.4%[46.1 µM]
COc1cc(OC)c(N(C)C(=O)CSc2c3c(nc4ccc(Cl)cc24)CCCC3)cc1Cl	-10.0%	.	-12.9%	-4.4%[46.1 µM]	-31.6	?
CC(C)(C)Nc1nc(NN)nc(NC(C)(C)C)n1	-26.7%	?	.	?	-84.6*	?
Cc1c(C(=O)N2CCCCC2)sc2ncnc(NCCN(C)C)c12	0.2%	.	-6.2%	.	.	.
SMILES	Vaccinia Venus	HCV inh	VACV mCherry inh	Marburg entry inh	HCMV antiviral	Lassa entry inh
Cc1cc(NCc2ccc(Cl)cc2)n2cnnc2n1	-27.8%	.	?	1.5%[46.1 µM]	-15.8	9.6%[46.1 µM]
CN1C(=O)N(CC(=O)Nc2cccc(S(=O)(=O)N(C)c3ccccc3)c2)C(=O)C12CCCCC2	-25.5%	3.98µM*	-17.1%	?	-18.7	?
Cc1ccc(C)c(CN2C(=O)c3ccccc3S(=O)c3ccc(C(=O)N4CCN(c5ccccn5)CC4)cc32)c1 (stereo not drawn)	-3.6%	11.2µM*	?	?	-98.2*	?
O=C(COC(=O)c1cc([N+](=O)[O-])ccc1N1CCOCC1)c1ccc(F)cc1	.	?	.	.	5.7	.
COc1ccc(-c2cn(CCC(=O)O)c(=O)cn2)cc1	.	.	.	.	-13.0	.
C[C@]12CCC3C(CCC4=CC(O)CC[C@@]43/C=N/O)C1(O)CCC2C1=CC(=O)OC1 (stereo partly drawn)	0.316µM*	2.24µM*	?	?	-96.4*	?
COC(=O)c1ccc(NC(=O)c2nn(C)c3c2CS(=O)(=O)c2ccccc2-3)cc1	-17.2%	.	-13.0%	.	0.1	4.0%[46.1 µM]
